Assays:
Test in all cases: DAPPL (digital affinity profiling via proximity ligation, sequencing); 10 mM Tris-HCl pH 7.5, 50 mM NaCl, 1 mM DTT, 4% glycerol, room temperature, 30 min; GST-TFs on glutathione beads, 16-mer random dsDNA library, 0.1% formaldehyde crosslink after washing; high values mean tight binding
Details in all cases: protein: recombinant; tags: N-terminal GST; dsDNA, one strand shown
[1] = biological target: T1, FLI1 (Homo sapiens, UniProt Q01543 1-452)
T1 sequence: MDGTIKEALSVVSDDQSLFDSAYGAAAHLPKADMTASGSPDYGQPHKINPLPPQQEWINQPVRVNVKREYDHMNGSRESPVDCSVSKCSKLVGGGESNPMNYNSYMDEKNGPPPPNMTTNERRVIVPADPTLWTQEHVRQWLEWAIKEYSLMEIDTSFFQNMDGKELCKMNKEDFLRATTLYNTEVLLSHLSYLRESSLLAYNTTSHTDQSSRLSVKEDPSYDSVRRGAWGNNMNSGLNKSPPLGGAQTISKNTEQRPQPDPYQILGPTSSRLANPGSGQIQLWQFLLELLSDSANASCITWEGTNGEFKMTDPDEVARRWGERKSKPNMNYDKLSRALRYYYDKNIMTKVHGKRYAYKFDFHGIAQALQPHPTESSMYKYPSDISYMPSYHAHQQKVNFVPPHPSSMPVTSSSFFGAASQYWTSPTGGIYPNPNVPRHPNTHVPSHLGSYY
Summary of the method: (§1)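 After expression in yeast as GST fusions, human transcription factors were bound to glutathione beads, DNA-barcoded and mixed with a tag-only sample. The pools were incubated with 200 nmole of a 16-mer random double-stranded DNA library in Tris/NaCl/DTT/glycerol buffer (30 min, room temperature), washed and crosslinked with 0.1% formaldehyde. Proximity ligation with BsaI/T4 ligase ran for 1 h at 37 °C, before PCR amplification and sequencing on an Illumina NextSeq500. Binding signal is a hexamer's read frequency for a factor divided by its frequency for the tag-only sample.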

[2] = biological target: T2, ELK1 (Homo sapiens, UniProt P19419 1-428)
T2 sequence: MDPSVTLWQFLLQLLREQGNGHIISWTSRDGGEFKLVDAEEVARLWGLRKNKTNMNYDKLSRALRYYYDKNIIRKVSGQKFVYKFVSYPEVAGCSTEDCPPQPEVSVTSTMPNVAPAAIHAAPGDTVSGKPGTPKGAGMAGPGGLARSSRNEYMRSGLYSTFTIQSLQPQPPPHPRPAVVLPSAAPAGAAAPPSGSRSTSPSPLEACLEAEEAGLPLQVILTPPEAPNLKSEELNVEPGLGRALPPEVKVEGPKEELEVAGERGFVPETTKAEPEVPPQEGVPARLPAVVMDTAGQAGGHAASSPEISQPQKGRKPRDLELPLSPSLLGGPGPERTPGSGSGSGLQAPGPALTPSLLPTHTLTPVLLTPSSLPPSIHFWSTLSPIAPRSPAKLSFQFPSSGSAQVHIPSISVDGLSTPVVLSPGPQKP
Summary of the method: as §1

[3] = biological target: T3, GABPA (Homo sapiens, UniProt Q06546 1-454)
T3 sequence: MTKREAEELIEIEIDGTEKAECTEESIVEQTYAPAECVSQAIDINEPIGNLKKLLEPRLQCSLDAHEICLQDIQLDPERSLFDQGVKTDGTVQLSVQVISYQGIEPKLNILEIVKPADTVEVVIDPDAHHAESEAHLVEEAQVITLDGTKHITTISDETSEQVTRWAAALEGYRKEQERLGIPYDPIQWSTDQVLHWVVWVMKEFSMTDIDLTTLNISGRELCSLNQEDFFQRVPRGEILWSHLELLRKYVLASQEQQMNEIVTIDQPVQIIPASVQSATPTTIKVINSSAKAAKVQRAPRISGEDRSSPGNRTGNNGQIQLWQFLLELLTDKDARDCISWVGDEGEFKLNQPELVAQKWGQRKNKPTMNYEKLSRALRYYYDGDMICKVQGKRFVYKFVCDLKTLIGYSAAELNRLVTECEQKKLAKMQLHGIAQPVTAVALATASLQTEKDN
Summary of the method: as §1

[4] = biological target: T4, ERG (Homo sapiens, UniProt P11308 1-479)
T4 sequence: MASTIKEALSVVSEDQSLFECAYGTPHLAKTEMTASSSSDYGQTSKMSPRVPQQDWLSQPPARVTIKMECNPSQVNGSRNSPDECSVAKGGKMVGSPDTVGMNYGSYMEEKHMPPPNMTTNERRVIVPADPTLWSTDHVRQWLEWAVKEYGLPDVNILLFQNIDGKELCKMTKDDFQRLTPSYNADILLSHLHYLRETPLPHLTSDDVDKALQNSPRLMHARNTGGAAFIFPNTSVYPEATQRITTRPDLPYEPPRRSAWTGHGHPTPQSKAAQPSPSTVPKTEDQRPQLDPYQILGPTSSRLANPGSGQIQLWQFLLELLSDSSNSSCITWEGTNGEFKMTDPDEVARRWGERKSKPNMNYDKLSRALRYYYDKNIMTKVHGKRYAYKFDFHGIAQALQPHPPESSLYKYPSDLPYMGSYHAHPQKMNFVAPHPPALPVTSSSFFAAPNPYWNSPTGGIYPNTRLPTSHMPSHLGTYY
Summary of the method: as §1

[5] = biological target: ELF1 (Homo sapiens, UniProt P32519 1-619)
Summary of the method: as §1

[6] = biological target: T5, EHF (Homo sapiens, UniProt Q9NZC4 1-300)
T5 sequence: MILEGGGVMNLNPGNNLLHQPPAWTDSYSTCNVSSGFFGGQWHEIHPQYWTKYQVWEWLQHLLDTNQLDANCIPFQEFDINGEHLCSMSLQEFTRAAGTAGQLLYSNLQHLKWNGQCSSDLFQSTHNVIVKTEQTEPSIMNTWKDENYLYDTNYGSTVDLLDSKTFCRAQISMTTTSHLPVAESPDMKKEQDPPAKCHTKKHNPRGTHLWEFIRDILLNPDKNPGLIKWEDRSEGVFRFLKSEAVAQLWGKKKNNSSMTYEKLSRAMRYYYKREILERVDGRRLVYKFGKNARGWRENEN
Summary of the method: as §1

[7] = biological target: SPI1 (Homo sapiens, UniProt P17947 1-270)
Summary of the method: as §1

[8] = biological target: SPIB (Homo sapiens, UniProt Q01892 1-262)
Summary of the method: as §1

[9] = biological target: T6, ELK3 (Homo sapiens, UniProt P41970 1-407)
T6 sequence: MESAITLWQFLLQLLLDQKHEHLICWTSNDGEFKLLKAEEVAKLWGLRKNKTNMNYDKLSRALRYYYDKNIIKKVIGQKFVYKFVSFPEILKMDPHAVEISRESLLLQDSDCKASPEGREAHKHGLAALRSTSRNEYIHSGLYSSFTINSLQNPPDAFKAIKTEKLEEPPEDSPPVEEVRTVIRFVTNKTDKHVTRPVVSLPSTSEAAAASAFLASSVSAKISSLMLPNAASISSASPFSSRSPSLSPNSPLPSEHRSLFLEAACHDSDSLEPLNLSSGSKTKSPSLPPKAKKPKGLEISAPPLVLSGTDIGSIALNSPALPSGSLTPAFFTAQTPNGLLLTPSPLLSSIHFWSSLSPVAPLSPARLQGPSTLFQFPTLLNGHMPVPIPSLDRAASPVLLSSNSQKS
Summary of the method: as §1

Sequence of ELF1 (P32519 whole entry): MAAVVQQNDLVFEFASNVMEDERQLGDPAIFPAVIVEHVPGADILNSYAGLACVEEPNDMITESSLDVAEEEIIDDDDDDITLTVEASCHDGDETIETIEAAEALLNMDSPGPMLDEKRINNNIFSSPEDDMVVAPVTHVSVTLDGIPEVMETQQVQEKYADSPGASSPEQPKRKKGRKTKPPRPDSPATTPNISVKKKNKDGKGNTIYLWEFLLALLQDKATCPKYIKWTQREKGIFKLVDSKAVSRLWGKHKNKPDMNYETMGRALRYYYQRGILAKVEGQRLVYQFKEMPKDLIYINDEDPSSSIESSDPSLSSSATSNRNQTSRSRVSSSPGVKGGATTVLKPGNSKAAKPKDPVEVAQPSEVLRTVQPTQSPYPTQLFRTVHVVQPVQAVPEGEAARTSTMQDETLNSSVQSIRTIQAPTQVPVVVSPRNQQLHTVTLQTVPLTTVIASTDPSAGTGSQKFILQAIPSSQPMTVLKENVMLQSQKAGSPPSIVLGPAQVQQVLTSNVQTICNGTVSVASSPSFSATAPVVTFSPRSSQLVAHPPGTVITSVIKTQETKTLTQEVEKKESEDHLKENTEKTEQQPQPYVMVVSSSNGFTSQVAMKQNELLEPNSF
Sequence of SPIB (Q01892 whole entry): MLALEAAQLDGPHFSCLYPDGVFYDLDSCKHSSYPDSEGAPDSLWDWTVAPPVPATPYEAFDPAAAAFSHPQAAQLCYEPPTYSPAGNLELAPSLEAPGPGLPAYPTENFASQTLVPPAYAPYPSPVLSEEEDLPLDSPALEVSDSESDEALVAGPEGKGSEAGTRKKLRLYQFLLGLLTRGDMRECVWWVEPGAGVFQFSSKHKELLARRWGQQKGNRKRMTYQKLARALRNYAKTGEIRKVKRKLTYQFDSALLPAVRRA

CTTCTA
binding signal [1]: 1.39 fold enrichment (6-mer frequency, TF over GST control) | binding signal [2]: 1.41 fold enrichment (6-mer frequency, TF over GST control) | binding signal [3]: 1.44 fold enrichment (6-mer frequency, TF over GST control) | binding signal [4]: 1.32 fold enrichment (6-mer frequency, TF over GST control) | binding signal [5]: 1.52 fold enrichment (6-mer frequency, TF over GST control) | binding signal [6]: 1.54 fold enrichment (6-mer frequency, TF over GST control) | binding signal [7]: 1.41 fold enrichment (6-mer frequency, TF over GST control) | binding signal [8]: 1.48 fold enrichment (6-mer frequency, TF over GST control) | binding signal [9]: 1.34 fold enrichment (6-mer frequency, TF over GST control)
